The values that follow come from PubChem BioAssay AID687022 (Broad Institute, 2013).

The whole screen tested about 1,000 compounds, of which about 360 (36%) were called active.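 Rule for the calls: active = Fitted curve of melting temperature shift crosses the 1.0 threshold at or below the sample's highest valid tested concentration; inconclusive = Flat fit with activity 30 to 70, or invalid fit; inactive = Opposite direction, flat within 30, or no crossing.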 Only a sample is shown.

The target in this test is Fibroblast growth factor 22 (Homo sapiens) (UniProt Q9HCT0). Nature of the test: binders of human FGF22 protein, dose response, FGF22 synaptogenesis inhibitor project, biophysical, thermal shift, cherry-pick (AID 687022). Note: reference of the scale not given here. The settings on record: recombinant FGF22 thermal shift, SYPRO orange melting; series mostly up to 38 µM; Tm shift activity: at the top concentration.
Fibroblast growth factor 22 (Homo sapiens), sequence (Q9HCT0 whole entry, looked up): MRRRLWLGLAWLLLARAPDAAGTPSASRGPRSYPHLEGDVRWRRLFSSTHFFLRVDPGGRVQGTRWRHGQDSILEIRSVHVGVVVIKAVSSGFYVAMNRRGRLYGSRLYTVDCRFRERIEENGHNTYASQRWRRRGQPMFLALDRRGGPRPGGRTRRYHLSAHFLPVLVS
Consider `O=C(N[C@@H]1C=C[C@@H](CC(=O)N2CCCCC2)O[C@@H]1CO)c1cccc(F)c1`, for which the “Tm shift activity” value was -0.288% [at 42 µM] (inactive).

In the case of `O=C(c1ccccc1F)N1CC(=O)N2[C@@H](CO)[C@H](c3ccc(-c4ccc(F)cc4)cc3)[C@@H]2C1`, the “Tm shift activity” value was -1.1% [at 42 µM] (inactive).

As to `Cc1ccccc1-c1ccccc1[C@@H]1[C@@H](C#N)N(C(=O)c2ccccc2)[C@H]1CO`, the “Tm shift activity” value is -0.262% (inactive).

Consider `CCOC(=O)[C@]12CCCC=C1N(Cc1ccccc1)C(=O)[C@H](CC(=O)NCC1CCCCC1)C2`, for which the “Tm shift activity” value was 0.402% (inactive).

Consider `O=C(Nc1ccc2c(c1)OCO2)c1cnn2cccnc12`, for which the “Tm shift activity” value is -0.154% (inactive).

`C[C@H]1CN([C@@H](C)CO)C(=O)c2cc(NC(=O)CCC(F)(F)F)ccc2O[C@H]1CN(C)CC1CC1`: the “Tm shift activity” value is -0.033% [at 10 µM] (inactive).

With `C[C@H]1CN([C@@H](C)CO)C(=O)c2cc(NS(=O)(=O)c3ccccc3)ccc2O[C@@H]1CN(C)C`, the “Tm shift activity” value is -0.047% (inactive).

On to `C[C@H](CO)N1C[C@H](C)[C@H](CN(C)S(=O)(=O)c2ccc(F)cc2)Oc2ccc(NC(=O)c3ccncc3)cc2C1=O`, for which the “Tm shift activity” value is -0.057% (inactive).

Regarding `COc1cccc(NC(=O)OCCN2CCN(Cc3ccccc3)CCC2=O)c1`, the “Tm shift activity” value was 0.08% (inactive).

Regarding `O=C(Cn1[nH]c(=O)c2ccccc2c1=O)Nc1cccnc1`, the “Tm shift activity” value was 0.021% (inactive).

For `COc1ccc(Br)cc1S(=O)(=O)Nc1ncccc1C`, the “Tm shift activity” value is -0.096% (inactive).

As to `Cc1cccnc1NC(=O)CCCN1C(=O)c2ccccc2C1=O`, the “Tm shift activity” value is 0.14% (inactive).

In the case of `Cc1ccc(-c2ccc([C@@H]3[C@@H](CO)N4C(=O)CN(C(=O)c5ccc(F)cc5)C[C@H]34)cc2)cc1`, the “Tm shift activity” value was 14.5% (inactive).

For `Cc1cc(C(=O)O/N=C(\N)c2ccncc2)ccc1[N+](=O)[O-]`, the “Tm shift activity” value is -0.188% (inactive).

With `Cc1ccc(-n2c(O)c(C=NC3CCS(=O)(=O)C3)c3ccccc3c2=O)cc1C` (stereo not drawn), the “Tm shift activity” value is -0.046% (inactive).

Regarding `COCC(=O)NC[C@H]1[C@H](c2ccc(C3=CCCC3)cc2)[C@@H](CO)N1C(C)=O`, the “Tm shift activity” value is -0.131% [at 42 µM] (inactive).

For the molecule `C[C@H]1CN([C@@H](C)CO)C(=O)c2cc(NC(=O)Cc3ccccc3)ccc2O[C@H]1CN(C)Cc1ccc2c(c1)OCO2`, the “Tm shift activity” value was -0.068% (inactive).

Turning to `COc1cc(OC)cc(C(=O)Nc2nc3ccc(S(C)(=O)=O)cc3s2)c1`, the “Tm shift activity” value was 0.771% (inactive).

As to `Cc1ccc(S(=O)(=O)Nc2ccc3c(c2)C(=O)N([C@@H](C)CO)C[C@@H](C)[C@@H](CN(C)C)O3)cc1`, the “Tm shift activity” value was -0.078% (inactive).

In the case of `C[C@@H]1CN([C@H](C)CO)S(=O)(=O)c2ccc(C#CC3CC3)cc2O[C@H]1CN(C)C(=O)c1ccncc1`, the “Tm shift activity” value is -0.481% (inactive).

For the molecule `CC(C)(CNCc1ccccc1)NS(=O)(=O)c1ccc(Cl)cc1`, the “Tm shift activity” value was -0.043% (inactive).

For `CCCCNC(=O)c1onc(CSc2ccc(C(C)C)cc2)c1C(=O)O`, the Tm shift activity was 0.765% [at 5 µM] (inactive).

On to `Cc1noc(C)c1S(=O)(=O)N(C)C[C@H]1Oc2ccc(NS(=O)(=O)c3cccs3)cc2C(=O)N([C@@H](C)CO)C[C@H]1C`, for which the “Tm shift activity” value is -0.774% (inactive).

For the molecule `COc1ccc(Nc2nnc(-c3ccncc3)s2)cc1Cl`, the “Tm shift activity” value was 0.068% (inactive).

Consider `CO[C@H](CN(C)S(=O)(=O)c1cccc(Cl)c1)[C@H](C)CN([C@@H](C)CO)S(=O)(=O)c1cccc(Cl)c1`, for which the “Tm shift activity” value was 0.223% [at 42 µM] (inactive).

In the case of `C[C@@H]1CN([C@@H](C)CO)C(=O)c2cccc(NC(=O)C3CC3)c2O[C@H]1CN(C)Cc1ccncc1`, the “Tm shift activity” value was 0.078% (inactive).

As for `O=C(C[C@@H]1C=C[C@H](NC(=O)Nc2cc(F)ccc2F)[C@H](CO)O1)Nc1ccc(-c2ccccc2)cc1`, the “Tm shift activity” value was 0.09% (inactive).

For `CCC(=O)N(NC1=NS(=O)(=O)c2ccccc21)S(=O)(=O)c1ccc(C)cc1`, the “Tm shift activity” value was -0.105% (inactive).

For the molecule `CC(C)(C)NC(=O)CN(C(=O)CNS(=O)(=O)c1ccc(Cl)cc1)c1ccc2c(c1)OCCO2`, the “Tm shift activity” value is -0.101% (inactive).

With `O=[N+]([O-])c1ccc(Cl)c(S(=O)(=O)Nc2ccc(S(=O)(=O)N3CCOCC3)cc2)c1`, the “Tm shift activity” value was -0.245% (inactive).

For `O=[N+]([O-])c1cccc(S(=O)(=O)Nc2ccc(S(=O)(=O)Nc3nccs3)cc2)c1`, the “Tm shift activity” value was -0.075% (inactive).

For `CC(=O)c1ccc(NS(=O)(=O)c2ccc(N)cc2)cc1`, the “Tm shift activity” value was -0.172% (inactive).

In the case of `CC(=O)c1sc(NC(=O)c2cc(=O)c3ccccc3o2)nc1C`, the “Tm shift activity” value was 0.254% (inactive).

As for `CCOc1ccc(N(CC(=O)NCCSc2ccccn2)S(=O)(=O)c2ccc(Cl)cc2)cc1`, the “Tm shift activity” value is -0.149% (inactive).

Regarding `N#C[C@@H]1[C@H](c2ccc(-c3cccnc3)cc2)[C@H](CO)N1C(=O)Nc1ccc(F)cc1`, the “Tm shift activity” value was -0.106% [at 42 µM] (inactive).

In the case of `CC(C)C#Cc1cnc2c(c1)C(=O)N([C@H](C)CO)C[C@H](C)[C@H](CN(C)C(=O)c1cnccn1)O2`, the “Tm shift activity” value is -0.112% [at 42 µM] (inactive).

For the molecule `Cc1noc(C)c1NC(=O)Nc1ccc2c(c1)CC(=O)N([C@@H](C)CO)C[C@H](C)[C@@H](CN(C)Cc1ccc3c(c1)OCO3)O2`, the “Tm shift activity” value was -0.148% (inactive).

In the case of `CC(C)NC(=O)Nc1ccc2c(c1)C(=O)N([C@H](C)CO)C[C@H](C)[C@@H](CN(C)C(=O)NC(C)C)O2`, the “Tm shift activity” value is 0.003% (inactive).

For the molecule `COc1cccc(NC(=O)N2C[C@H](O)COC[C@@H]3O[C@@H](CC(=O)NC4CCC4)CC[C@H]32)c1`, the “Tm shift activity” value was -0.128% (inactive).

Regarding `COc1ccc(CCNS(=O)(=O)CCNC(=O)c2ccc3c(c2)OCO3)cc1`, the “Tm shift activity” value is -0.261% (inactive).

As for `CSc1ccc(C(=O)NCC2CCN(C(=O)C(=O)c3cc4ccccc4o3)CC2)cc1`, the “Tm shift activity” value is -1.12% (inactive).

For the molecule `C/C(CC(=O)Nc1cccc(Cl)c1Cl)=N\NC(=O)C(=O)NC1CCCCC1`, the “Tm shift activity” value is 0.278% (inactive).

For the molecule `O=C(CC1CC1)N1CC2(C1)[C@H](c1ccccc1)[C@H](CO)N2C(=O)c1cnccn1`, the “Tm shift activity” value is -0.016% [at 42 µM] (inactive).

Consider `COCC(=O)Nc1ccc2c(c1)OC[C@@H](C)N(C)C[C@H](C)[C@@H](OC)CN(C)C2=O`, for which the “Tm shift activity” value is 0.133% (inactive).

On to `Cc1ccc(N(C(=O)c2csnn2)C(C(=O)NC2CCCC2)c2ccccn2)c(C)c1` (stereo not drawn), for which the “Tm shift activity” value is 0.564% (inactive).

Regarding `O=C(C1CCCC1)N1CC2(C1)[C@H](c1ccccc1)[C@@H](CO)N2CC1CC1`, the “Tm shift activity” value is -0.131% [at 42 µM] (inactive).

`C[C@H]1CN([C@@H](C)CO)C(=O)c2cc(C3=CCCC3)cnc2O[C@H]1CN(C)C(=O)CN(C)C`: the “Tm shift activity” value was 0.046% (inactive).

Turning to `Cc1cc(C(=O)Nc2cccc3c2O[C@@H](CN(C)C(=O)NC2CCCCC2)[C@@H](C)CN([C@H](C)CO)C3=O)n(C)n1`, the “Tm shift activity” value was -0.109% (inactive).

Take `Nc1n[nH]c(=S)n1/N=C1/C(=O)Nc2ccccc21`: the “Tm shift activity” value is -1.04% [at 19.5 µM] (inactive).

On to `O=C(COC(=O)CCCOc1ccc(Cl)cc1Cl)NCc1ccccc1`, for which the “Tm shift activity” value was -0.091% (inactive).

Turning to `Cc1ccc(NC(=O)COC(=O)Cn2cnc3c2c(=O)n(C)c(=O)n3C)cc1F`, the “Tm shift activity” value is -1.53% (inactive).

With `O=C(NCC[C@@H]1CC[C@@H](NS(=O)(=O)c2ccccc2)[C@@H](CO)O1)c1ccc2c(c1)OCO2`, the “Tm shift activity” value is -1.36% [at 42 µM] (inactive).

`COCC(=O)N(C)C[C@@H]1Oc2cc(C#C[C@H](C)O)ccc2S(=O)(=O)N([C@@H](C)CO)C[C@H]1C`: the “Tm shift activity” value was -0.017% [at 42 µM] (inactive).
